Experimental data published in the OligoGym collection.

Biological target: ALOX12B
Experiment: pooled miR-30 sensor sort-seq; sequence = guide strand
Settings: shRNA
Also: reference of the scale not given here.

Q: For TTTGCAGTCCAACAGGCCGCGG, which sensor-assay potency score (higher = more potent) is on record?
A: Its sensor-assay potency score (higher = more potent) is -1.33.

Q: TTGATCTGGACGGTGTATCGGG was tested. Which sensor-assay potency score (higher = more potent) did it give?
A: The sensor-assay potency score (higher = more potent) was -0.0019.

Q: Which sensor-assay potency score (higher = more potent) does the source give for TGCACATAGTTGCAGTACCAAG here?
A: Its sensor-assay potency score (higher = more potent) is -2.04.

Q: Which sensor-assay potency score (higher = more potent) does the source give for ATAATAGGTGATGATCTCCGTC here?
A: The sensor-assay potency score (higher = more potent) was -0.228.

Q: Which sensor-assay potency score (higher = more potent) does the source give for TCGCCAGTGGTAGAAGTCCTGC here?
A: The sensor-assay potency score (higher = more potent) was -1.5.

Q: How did the sensor-assay potency score (higher = more potent) turn out when TCATTGAGGAGAACGGCCCGGC was run?
A: Its sensor-assay potency score (higher = more potent) is 0.146.

Q: With AACTTGTCTGGGATCCGCGTGC as the sequence, how does the sensor-assay potency score (higher = more potent) read?
A: The sensor-assay potency score (higher = more potent) was 0.172.

Q: How did the sensor-assay potency score (higher = more potent) turn out when TCACATACTTCTCCAGTGCATT was run?
A: Its sensor-assay potency score (higher = more potent) is -1.5.

Biological target: ALPK1
Experiment: as above
Settings: shRNA

Q: How did the sensor-assay potency score (higher = more potent) turn out when TTGTTCATAGAGTCTCTTGTTA was run?
A: The sensor-assay potency score (higher = more potent) was 0.0334.

Q: Which sensor-assay potency score (higher = more potent) does the source give for TTCACTAATTTCTTCTCCCTGC here?
A: The sensor-assay potency score (higher = more potent) was -0.272.

Q: How did the sensor-assay potency score (higher = more potent) turn out when TTGATGAAGATGATGAACCCAA was run?
A: The sensor-assay potency score (higher = more potent) was 0.0893.

Q: Which sensor-assay potency score (higher = more potent) does the source give for TTCATTACATTCCACATGCTGG here?
A: The sensor-assay potency score (higher = more potent) was -0.496.

Q: How did the sensor-assay potency score (higher = more potent) turn out when TAACTTCTTGAGACAGAGCTTC was run?
A: Its sensor-assay potency score (higher = more potent) is -0.293.

Q: Which sensor-assay potency score (higher = more potent) does the source give for TTGCAGAGGAACTAAACCCTGA here?
A: The sensor-assay potency score (higher = more potent) was -0.0397.

Q: Which sensor-assay potency score (higher = more potent) does the source give for AAATCGACCACAACATCTCTAT here?
A: Its sensor-assay potency score (higher = more potent) is -0.634.

Q: Which sensor-assay potency score (higher = more potent) does the source give for TAAATCGACCACAACATCTCTA here?
A: Its sensor-assay potency score (higher = more potent) is 0.166.

Q: Which sensor-assay potency score (higher = more potent) does the source give for TATACAGACCGACTGCACCAGG here?
A: The sensor-assay potency score (higher = more potent) was -1.24.

Q: How did the sensor-assay potency score (higher = more potent) turn out when TCTGTTTTCACCACTTTCGTGT was run?
A: The sensor-assay potency score (higher = more potent) was 0.311.

Q: For TTGAACTTGTAAATGTTCCTTC, which sensor-assay potency score (higher = more potent) is on record?
A: Its sensor-assay potency score (higher = more potent) is 0.693.

Biological target: AMICA1
Experiment: as above
Settings: shRNA

Q: With TCTATCTTGAATATACATTTGT as the sequence, how does the sensor-assay potency score (higher = more potent) read?
A: The sensor-assay potency score (higher = more potent) was -0.466.

Q: How did the sensor-assay potency score (higher = more potent) turn out when TTCTTGAACACCAGGTTCCCTA was run?
A: Its sensor-assay potency score (higher = more potent) is -1.01.

Q: Which sensor-assay potency score (higher = more potent) does the source give for AATAGTATAGCACATATTCGTC here?
A: The sensor-assay potency score (higher = more potent) was -1.02.

Q: With TATAGCACATATTCGTCCTTGG as the sequence, how does the sensor-assay potency score (higher = more potent) read?
A: Its sensor-assay potency score (higher = more potent) is -0.0697.

Q: Which sensor-assay potency score (higher = more potent) does the source give for TTTTCAAGTGAGTTGTTCCGAT here?
A: The sensor-assay potency score (higher = more potent) was -0.169.

Q: For TATCTCTGGATTAGTCTTCTTC, which sensor-assay potency score (higher = more potent) is on record?
A: The sensor-assay potency score (higher = more potent) was -0.382.

Q: For TTTGTCTTCTGTGCTCTGGAAA, which sensor-assay potency score (higher = more potent) is on record?
A: Its sensor-assay potency score (higher = more potent) is -0.894.

Q: Which sensor-assay potency score (higher = more potent) does the source give for TCTGGATTAGTCTTCTTCGTGT here?
A: Its sensor-assay potency score (higher = more potent) is -0.36.

Q: Which sensor-assay potency score (higher = more potent) does the source give for TATCAGAACAGGGAGCAGCAGG here?
A: The sensor-assay potency score (higher = more potent) was -0.745.

Q: For TTGCACATCTTGGAGCAGGAGA, which sensor-assay potency score (higher = more potent) is on record?
A: Its sensor-assay potency score (higher = more potent) is -0.908.

Q: Which sensor-assay potency score (higher = more potent) does the source give for TGAATATACATTTGTCTTCTGT here?
A: Its sensor-assay potency score (higher = more potent) is -0.514.

Q: Which sensor-assay potency score (higher = more potent) does the source give for TATACATTTGTCTTCTGTGCTC here?
A: Its sensor-assay potency score (higher = more potent) is -0.0847.

Biological target: AMOTL1
Experiment: as above
Settings: shRNA

Q: How did the sensor-assay potency score (higher = more potent) turn out when TTGCAGTCCGCACTGCTGCTAA was run?
A: The sensor-assay potency score (higher = more potent) was -0.698.

Q: How did the sensor-assay potency score (higher = more potent) turn out when TTGTCAGTCTGTGTGCTGCTGT was run?
A: The sensor-assay potency score (higher = more potent) was 0.0814.

Q: With TAGACTTGACCAGACTTTCATA as the sequence, how does the sensor-assay potency score (higher = more potent) read?
A: Its sensor-assay potency score (higher = more potent) is -0.788.

Q: For TTCTTTTTCAAACTTGTGGAGC, which sensor-assay potency score (higher = more potent) is on record?
A: Its sensor-assay potency score (higher = more potent) is -0.646.

Q: With TTGTGGGTCTTCTTGAGTGAGG as the sequence, how does the sensor-assay potency score (higher = more potent) read?
A: Its sensor-assay potency score (higher = more potent) is -0.72.

Q: For TAGCAGTCTCTAGTCGATCTCG, which sensor-assay potency score (higher = more potent) is on record?
A: The sensor-assay potency score (higher = more potent) was -0.33.

Q: With TTTCTCAACATATGCTTGCTTC as the sequence, how does the sensor-assay potency score (higher = more potent) read?
A: Its sensor-assay potency score (higher = more potent) is -0.629.

Q: How did the sensor-assay potency score (higher = more potent) turn out when TTAACTTTGTTTGCAAACCTAC was run?
A: The sensor-assay potency score (higher = more potent) was 0.352.

Q: Which sensor-assay potency score (higher = more potent) does the source give for TTTTTCAAACTTGTGGAGCTTG here?
A: The sensor-assay potency score (higher = more potent) was 0.0773.
